# Rows were chosen to be rich in hits. Some 5.4% of all compounds tested hit in one or more screens of this group.
# CSC inhib = cancer stem cell inhibition; cancer stem cell-like cells viability, luminescence; 300,000 compounds, 1.1% hits; AID 2717; inhibition, % at 7.5 µM; in the data active = inhibition above about 75%; tested in HMLE shEcad cells
# PP5 primary = PP5 (human) phosphatase inhibition | AID 1987 | 320,000 compounds, 0.18% hits | P53041 | inhibition, % at 6.7 µM | purified PP5c, OMFP substrate fluorescence;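 active = inhibition above the campaign's mean inhibition across all tested compounds plus 3 SD, cut at about 9.5% in these data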;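 note: 0% = DMSO only and 100% = 100 µM cantharidin control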
# Calb FLC = affects C. albicans growth with fluconazole; growth inhibition, % (no concentration beside the values); C. albicans CaCi-2 (fluconazole-resistant clinical isolate) + fluconazole, Alamar Blue growth, 48 h; 300,000 compounds, 0.57% hits;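 active = growth inhibition above about 58% in most replicates, limit read from the data, passing the limit was not always enough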;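 note: all wells also contain fluconazole at 8 µg/ml as a sub-toxic cotreatment; 0% = median of DMSO wells and 100% = median of geldanamycin control wells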
# ALR inh = human ALR oxidase inhibition via reduced H2O2; purified ALR, DTT oxidation, H2O2 HRP-luminol luminescence; inhibition, % (no concentration beside the values); 290,000 compounds, 3.8% hits;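 active = mean replicate inhibition above about 79%, with every replicate also reaching it, limit read from the data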
# Target sequence (P55789 whole entry, looked up): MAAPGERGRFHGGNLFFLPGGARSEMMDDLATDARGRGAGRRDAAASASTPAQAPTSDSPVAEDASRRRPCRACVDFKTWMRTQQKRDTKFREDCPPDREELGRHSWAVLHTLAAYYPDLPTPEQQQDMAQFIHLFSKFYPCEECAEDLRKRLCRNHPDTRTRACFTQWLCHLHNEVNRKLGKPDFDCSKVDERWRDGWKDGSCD
# PP1 inh = blocks human PP1-alpha phosphatase, a PP5 counter-screen | P62136 | purified PP1alpha, OMFP fluorescence | inhibition, % at 6.7 µM | 320,000 compounds, 0.9% hits | AID 2235;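 active = inhibition above the mean inhibition of all tested compounds plus 3 SD, computed separately for each screening campaign, cut at about 15% in these data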
# Target sequence (P62136 whole entry, looked up): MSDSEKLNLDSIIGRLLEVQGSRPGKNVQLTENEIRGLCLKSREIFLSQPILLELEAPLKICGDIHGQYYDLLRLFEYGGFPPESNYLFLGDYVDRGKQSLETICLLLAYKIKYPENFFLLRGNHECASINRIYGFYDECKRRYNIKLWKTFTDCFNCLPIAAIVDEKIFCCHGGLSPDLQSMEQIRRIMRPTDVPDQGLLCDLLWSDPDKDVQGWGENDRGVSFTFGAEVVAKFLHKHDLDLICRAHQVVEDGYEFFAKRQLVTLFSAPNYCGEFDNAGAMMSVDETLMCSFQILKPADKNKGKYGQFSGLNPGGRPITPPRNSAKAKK
# The depositor's hits bear a star; u = inconclusive; x = no result given.
SMILES,CSC inhib,PP5 primary,Calb FLC,ALR inh,PP1 inh
C=CCNC(=O)/C(C#N)=C/c1c(C)nn(-c2ccccc2)c1Cl,-5.1,-3.9,u,96.2*,-0.3
CCOC(=O)C1CCN(CCC(=O)Nc2cccc(Cl)c2)CC1,-14.8,3.0,-5.4,x,2.3
COC(C/C=C/C(=O)[C@H](C)OCc1ccccc1)OC,6.3,-1.6,-11.8,87.4*,-1.0
COc1ccc(S(=O)(=O)CCC(=O)NCCc2cccc(C)c2)cc1,-6.2,1.8,-0.9,-4.6,-2.1
CCOc1ccccc1N1CC(C(=O)Nc2ccccc2N2CCOCC2)CC1=O (stereo not given),8.2,1.7,-10.2,-23.6,-2.8
COc1ccc(CN(C)C(=O)C23CC4CC(CC(C4)C2)C3)c(OC)c1,x,1.5,-11.3,x,-1.8
CCC(Sc1nc(C)cc(C)n1)C(=O)NC1=NN=C(c2ccc(C)cc2)CS1 (stereo not given),44.6,8.9,-6.1,64.1,13.2
CCCCNc1ncnc2c1cnn2-c1ccccc1,-13.5,-1.5,x,-2.2,-3.8
O=C(O)c1cc(N/N=C2/CC(c3ccccc3)Oc3ccccc32)ccc1Cl (stereo not given),2.7,-1.2,21.6,97.6*,1.1
COc1cccc(CNc2nc3ccccc3n2CCN2CCCCC2)c1OC,5.2,2.0,x,98.6*,0.4
C[C@H](NC(=O)OC(C)(C)C)c1nnc(SCC(=O)Nc2cccc(Cl)c2)o1,-9.6,0.1,-16.9,95.6*,-7.1
Cc1c(O)ccc(C(=O)CN2CCN(c3ccccc3F)CC2)c1O,-5.1,-0.8,-2.3,8.8,4.1
COc1ccc(N2CCN(CC(=O)NCc3ccc(Cl)cc3)CC2)cc1,-12.8,-1.5,1.4,88.6*,-4.6
CC(C)C(=O)OCC(=O)NCc1ccccc1Cl,0.1,-1.2,-4.1,-17.8,-1.1
CCCC(=O)Nc1ccc(C(=O)Nc2cccc(OC)c2)cc1,0.3,-1.9,-15.1,-5.5,-2.3
C=CCn1c(CSc2nnc(-c3ccccc3)n2C)n[nH]c1=S,-2.1,0.9,-1.2,83.3*,1.6
Nc1nc(N)c(N=O)c(OCC2CCCCC2)n1,5.2,2.3,x,92.5*,-0.9
COc1cccc(NC(=O)CSCc2cc(=O)n3nc(C4CC4)sc3n2)c1,-8.1,0.7,-0.4,98.8*,-2.2
COC(=O)CN(c1ccc(C)cc1)S(=O)(=O)c1ccc(F)cc1,-10.9,3.0,14.5,-19.5,1.3
O=C(CS)Nc1ccc2ccccc2c1,-4.6,-1.4,-5.5,97.1*,-1.6
Cc1ccc(NS(=O)(=O)c2cc([N+](=O)[O-])ccc2N/N=C/c2sc(N3CCOCC3)nc2-c2ccccc2)c(C)c1,8.4,1.4,5.0,1.8,-1.6
CCOC(=O)Cc1c[nH]c(=S)[nH]c1=O,5.0,-1.9,-3.2,x,-1.5
COc1ccc(/C=N/NC(=O)C2C3CCCCC32C)cc1OC (stereo not given),0.4,1.8,-9.7,-4.2,-2.2
Cc1cccc(N2CCN(C(=O)NC3CCCCC3)CC2C)c1 (stereo not given),5.0,x,15.9,88.2*,x
CC1CCC(NS(=O)(=O)c2ccc(N3CCCC3=O)cc2)CC1 (stereo not given),-11.1,-0.6,7.0,-1.3,6.0
SMILES,CSC inhib,PP5 primary,Calb FLC,ALR inh,PP1 inh
CCOc1ccccc1Nc1nc2ccccc2[nH]1,-4.8,-0.5,-20.0,96.4*,-0.7
OC(COCC(F)(F)C(F)(F)C(F)(F)C(F)F)Cn1c2ccccc2c2ccccc21 (stereo not given),103.2*,7.5,2.2,-1.4,-7.1
CC(/C=C1\SC(=O)N(CC(=O)Nc2ccc(O)cc2)C1=O)=C\c1ccccc1,49.6,4.1,-8.4,-26.9,1.7
COc1ccc2nc(NC(=O)Cn3cnc4c(=O)n(C)c(=O)n(C)c43)sc2c1,-8.2,0.4,5.6,x,-7.6
O=C(O)c1ccc(N/N=C/C(Br)=C/c2ccccc2)cc1,5.3,-0.1,2.2,98.3*,3.1
C[N+]1(CC(=O)OCCCc2ccccc2)CCOCC1,-7.2,1.4,-3.5,-0.7,-8.2
CC(=O)c1ccc(-c2ccc(C(=O)Nc3nc(-c4ccccn4)cs3)o2)cc1,26.5,x,x,-8.0,x
COc1ccc(OC)c(C(c2nnnn2CCc2ccccc2)N2CCN(c3ccccc3)CC2)c1 (stereo not given),24.8,-3.6,-4.5,-14.2,3.0
Cc1sc2nc(CSC(C)C(=O)Nc3cc(S(C)(=O)=O)ccc3Cl)[nH]c(=O)c2c1C (stereo not given),-4.0,0.0,10.9,98.4*,-4.3
O=C(O)c1c2c(nc3ccccc13)/C(=C/c1ccc(O)cc1)CCC2,-7.9,0.9,5.4,99.9*,-3.7
O=C(O)c1cccc(COc2ccc3c(c2)CCC3)c1,7.7,-0.8,8.2,90.7*,1.8
CCCCCc1cc(=O)oc2c(C(CCN3CCCC(C)C3)c3ccc(OC)cc3)c(OC)cc(OC)c12 (stereo not given),101.8*,7.2,1.5,-36.6,11.8
FC(F)(F)c1nnc(-c2ccccc2)nc1Sc1ccc(Cl)cc1,80.5*,-1.1,11.6,18.3,-1.8
Cc1ccc(Cn2ccc(O)c(Cc3ccccc3)c2=O)cc1,-6.9,-0.3,0.6,5.1,-1.1
COc1ccc(N2CCN(C(=O)CN3CCN(C(c4ccccc4)c4ccccc4)CC3)CC2)cc1,x,4.4,43.0,-6.8,3.8
NC(=S)NNc1cc(Cl)cc(Cl)c1,-8.3,0.0,-2.4,97.5*,2.2
Nc1nnc(-c2cccc([N+](=O)[O-])c2)s1,-0.7,-1.9,0.0,-2.6,4.9
Clc1ccc(-c2c[n+](Cc3ccc(Br)cc3)c3n2CCCCC3)cc1,5.6,-0.3,106.4*,-11.0,-0.7
CC(C)c1ccc(CNc2ccc(N3CCOCC3)cc2)cc1,7.4,3.1,-2.7,98.5*,6.6
Cc1ccc(SCC(=O)NC2CC3CCC(C2)N3C)cc1 (stereo not given),-3.3,0.8,-11.5,x,-1.1
CCOC(=O)C1CCN(S(=O)(=O)c2cccc(-c3cn4cc(Cl)ccc4n3)c2)CC1,11.6,4.3,-17.9,99.0*,4.8
CN(C)C1(CN=Cc2cc(Cl)cc([N+](=O)[O-])c2O)CCCCC1,7.3,-1.0,0.3,-7.2,1.8
Cc1ccc[n+](CC(=O)Nc2ccc([N+](=O)[O-])cc2)c1,1.9,1.2,22.3,u,-2.2
CCC(=O)N(Cc1cc(=O)[nH]c2ccccc12)c1ccccc1,0.5,1.6,2.4,-15.2,1.1
CCSC1(SCC)N=C(N)C2(C#N)C(c3ccccc3)NC3=C(CCC3)C12C#N (stereo not given),-6.8,-1.8,4.6,95.6*,-0.7
SMILES,CSC inhib,PP5 primary,Calb FLC,ALR inh,PP1 inh
CC(C)(C)Nc1nc(Cl)nc(Nc2ccccc2)n1,0.0,4.0,-4.0,98.1*,-2.1
O=[N+]([O-])c1ccc(O)c(Nc2ncnc3ccc(Br)cc23)c1,72.0,3.0,85.1*,-6.3,3.4
Cc1ccc(C)c(CN2C(=O)C3CCCN3c3ccc(C#N)cc32)c1 (stereo not given),-10.5,2.6,-5.7,-13.5,5.5
Cn1cc(C(=O)c2ccc(Cl)cc2Cl)cc1C(=O)N/N=C(\N)COc1ccc(F)cc1,14.5,5.4,0.4,-1.9,0.0
COc1ccc2nc(C)cc(SCC(=O)N/N=C/c3ccc(O)cc3O)c2c1,104.0*,-1.5,-40.2,-11.1,-0.8
COc1cccc2cc3c(=O)n(-c4ccccc4)nc-3oc12,-7.3,1.4,-0.6,x,6.9
C/C(=N\Nc1nnc2c3ccccc3n(C)c2n1)c1ccc(C)o1,-14.9,-0.4,23.2,23.4,2.3
